Laboratory results: PubChem BioAssay (NCATS)
Results filed as inconclusive are left out. Calls of active or inactive are those of the source. Unless noted, calls follow the shape of the full dose curve.

How the values were obtained:
[1] = qHTS for Inhibitors of the Functional Ribonucleoprotein Complex (vRNP) of Lassa (LASV) Arenavirus: LASV Primary Screen - GLuc reporter signal (AID 1347082; calls by dose curve; tested in HEK293 reporter line; also: nearly all actives have a fitted effect of over 60% in size)
[2] = qHTS for Inhibitors of the Functional Ribonucleoprotein Complex (vRNP) of Lassa (LASV) Arenavirus: Viability assay - alamar blue signal for LASV Primary Screen (AID 1347083; calls by dose curve; tested in HEK293 reporter line; also: nearly all actives have a fitted effect of over 80% in size)
[3] = qHTS for Inhibitors of the Functional Ribonucleoprotein Complex (vRNP) of Lymphocytic Choriomeningitis Arenaviruses (LCMV): Viability assay - alamar blue signal for LCMV Primary Screen (AID 1347085; calls by dose curve; tested in HEK293 reporter line; also: nearly all actives have a fitted effect of over 80% in size)
[4] = target: Nucleoprotein (Lymphocytic choriomeningitis virus (strain Armstrong)) (UniProt P09992); test: qHTS for Inhibitors of the Functional Ribonucleoprotein Complex (vRNP) of Lymphocytic Choriomeningitis Arenaviruses (LCMV): LCMV Primary Screen - GLuc reporter signal (AID 1347086); also: nearly all actives have a fitted effect of over 70% in size
Chain of Nucleoprotein (Lymphocytic choriomeningitis virus (strain Armstrong)) (P09992 whole entry, looked up): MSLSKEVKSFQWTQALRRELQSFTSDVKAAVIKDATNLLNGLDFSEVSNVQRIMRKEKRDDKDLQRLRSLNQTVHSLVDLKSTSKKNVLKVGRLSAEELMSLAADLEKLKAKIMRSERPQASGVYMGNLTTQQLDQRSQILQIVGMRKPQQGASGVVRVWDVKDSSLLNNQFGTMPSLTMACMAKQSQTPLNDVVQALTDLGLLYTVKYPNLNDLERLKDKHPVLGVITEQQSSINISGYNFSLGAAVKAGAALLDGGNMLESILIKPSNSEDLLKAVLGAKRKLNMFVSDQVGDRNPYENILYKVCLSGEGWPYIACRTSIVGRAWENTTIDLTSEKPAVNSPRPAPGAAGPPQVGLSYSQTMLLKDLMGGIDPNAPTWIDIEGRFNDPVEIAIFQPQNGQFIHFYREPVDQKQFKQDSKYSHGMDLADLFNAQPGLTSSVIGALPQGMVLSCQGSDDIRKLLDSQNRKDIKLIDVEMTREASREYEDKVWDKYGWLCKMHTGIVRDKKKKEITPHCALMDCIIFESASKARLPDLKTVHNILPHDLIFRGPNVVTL
% is scaled to controls: 0 for no effect and ±100 for the full control effect.
Also: series mostly up to about 57 µM.

CCCn1cnc2c1c(=O)n(CCCCC(C)=O)c(=O)n2C
inactive: Potency [1] | Potency [2] | Potency [3] | Potency [4]

Cc1ccc(O)c(-n2nc3ccccc3n2)c1
inactive: Potency [1] | Potency [2] | Potency [3] | Potency [4]

CCOC(=O)N1CCC(Nc2ccc(Cl)cc2N)CC1
inactive: Potency [1] | Potency [2] | Potency [3] | Potency [4]

C[C@H](N)C(=O)N[C@@H](C)C(=O)NC1[C@H]2CN(c3nc4c(cc3F)c(=O)c(C(=O)O)cn4-c3ccc(F)cc3F)C[C@@H]12 (stereo partly specified)
inactive: Potency [1] | Potency [2] | Potency [3] | Potency [4]

OC(CCN1CCCCC1)(c1ccccc1)C1CC2C=CC1C2 (stereo unspecified)
inactive: Potency [1] | Potency [2] | Potency [3] | Potency [4]

c1ccc(CN(CC2=NCCN2)c2ccccc2)cc1
inactive: Potency [1] | Potency [2] | Potency [3] | Potency [4]

O=C(O)c1ccc(OCCN2CCCCC2)cc1
inactive: Potency [1] | Potency [2] | Potency [3] | Potency [4]

O=C(CCNNC(=O)c1ccncc1)NCc1ccccc1
inactive: Potency [1] | Potency [2] | Potency [3] | Potency [4]

O=c1[nH]sc2cc(Cl)ccc12
inactive: Potency [1] | Potency [2] | Potency [3] | Potency [4]

CC(=O)Oc1ccc2c(c1)CC[C@@H]1[C@@H]2CC[C@]2(C)[C@@H](O)CC[C@@H]12
inactive: Potency [1] | Potency [2] | Potency [3] | Potency [4]

CN1CCN(c2cc3c(cc2F)c(=O)c(C(=O)O)cn3-c2ccc(F)cc2)CC1
inactive: Potency [1] | Potency [2] | Potency [3] | Potency [4]

c1ccc(C(O[C@H]2CCCN(CCc3ccc4c(c3)OCO4)C2)c2ccccc2)cc1
inactive: Potency [1] | Potency [2] | Potency [3] | Potency [4]

CN1CCC(OC(c2ccccc2)c2ccccc2)CC1
inactive: Potency [1] | Potency [2] | Potency [3] | Potency [4]

COC(=O)C1=C(C)NC(C)=C(C(=O)O[C@@H]2CCCN(Cc3ccccc3)C2)[C@@H]1c1cccc([N+](=O)[O-])c1
inactive: Potency [1] | Potency [2] | Potency [3] | Potency [4]

O=C(O)Cn1c(C(=O)Nc2nc(-c3ccccc3Cl)cs2)cc2ccccc21
inactive: Potency [1] | Potency [2] | Potency [3] | Potency [4]

CCCN(CCC)C(=O)C(CCC(=O)O)NC(=O)c1ccccc1 (stereo unspecified)
inactive: Potency [1] | Potency [2] | Potency [3] | Potency [4]

CCC(CN)=C(c1ccccc1)c1ccccc1
inactive: Potency [1] | Potency [2] | Potency [3] | Potency [4]

O=C(O)CCc1nc(-c2ccccc2)c(-c2ccccc2)o1
inactive: Potency [1] | Potency [2] | Potency [3] | Potency [4]

O=C(/C=C/c1ccccc1)NCCO
inactive: Potency [1] | Potency [2] | Potency [3] | Potency [4]

CC(C)=CCC/C(C)=C/CC/C(C)=C/C(=O)OCC(=O)[C@@]1(O)CC[C@H]2[C@@H]3CCC4=CC(=O)C=C[C@]4(C)[C@H]3[C@@H](O)C[C@@]21C
inactive: Potency [1] | Potency [2] | Potency [3] | Potency [4]

CN(C)CCOC1=Cc2ccccc2Sc2ccc(Cl)cc21
inactive: Potency [1] | Potency [2] | Potency [3] | Potency [4]

CC(C)=CCOc1ccc(/C=C/C(=O)c2ccc(OCC=C(C)C)cc2OCC(=O)O)cc1
inactive: Potency [1] | Potency [2] | Potency [3] | Potency [4]

COc1ccccc1N1CCN(CCCNc2cc(=O)n(C)c(=O)n2C)CC1
inactive: Potency [1] | Potency [2] | Potency [3] | Potency [4]

O=C(O)C1CCC1
inactive: Potency [1] | Potency [2] | Potency [3] | Potency [4]

CCN(CC)CCNC(=O)c1cc(Br)c(N)cc1OC
inactive: Potency [1] | Potency [2] | Potency [3] | Potency [4]

CN1CCN(c2c(F)cc3c(=O)c(C(=O)O)cn(CCF)c3c2F)CC1
inactive: Potency [1] | Potency [2] | Potency [3] | Potency [4]

Cc1cccc(N(C)C(=S)Oc2ccc3ccccc3c2)c1
inactive: Potency [1] | Potency [2] | Potency [3] | Potency [4]

OC[C@]1(O)OC[C@@H](O)[C@H](O)[C@@H]1O
inactive: Potency [1] | Potency [2] | Potency [3] | Potency [4]

C[C@]12CC[C@@H]3c4ccc(O)cc4CC[C@H]3[C@@H]1C[C@@H](O)[C@@H]2O
inactive: Potency [1] | Potency [2] | Potency [3] | Potency [4]

COc1ccc2c(c1)C(=O)N(CCc1ccc(S(=O)(=O)NC(=O)NC3CCCCC3)cc1)C(=O)C2(C)C
inactive: Potency [1] | Potency [2] | Potency [3] | Potency [4]

CC1CCCCN1CCCOC(=O)c1ccc(OC2CCCCC2)cc1 (stereo unspecified)
inactive: Potency [1] | Potency [2] | Potency [3] | Potency [4]

CN(C)C/C=C(/c1ccc(Br)cc1)c1cccnc1
inactive: Potency [1] | Potency [2] | Potency [3] | Potency [4]

CC(Cc1cccc(C(F)(F)F)c1)NCCOC(=O)c1ccccc1 (stereo unspecified)
inactive: Potency [1] | Potency [2] | Potency [3] | Potency [4]

CCCN(CCC)C(=O)C(CCC(=O)OCCCN1CCN(CCOC(=O)Cc2c(C)n(C(=O)c3ccc(Cl)cc3)c3ccc(OC)cc23)CC1)NC(=O)c1ccccc1 (stereo unspecified)
inactive: Potency [1] | Potency [2] | Potency [3] | Potency [4]

Nc1c(CC(=O)O)cccc1C(=O)c1ccc(Br)cc1
inactive: Potency [1] | Potency [2] | Potency [3] | Potency [4]

CCc1cccc2c3c([nH]c12)C(CC)(CC(=O)O)OCC3 (stereo unspecified)
inactive: Potency [1] | Potency [2] | Potency [3] | Potency [4]

CC1=C(C)C(=O)C(CCCCC#CCCCC#CCO)=C(C)C1=O
inactive: Potency [1] | Potency [2] | Potency [3] | Potency [4]

N[C@@H](CSSC[C@H](N)C(=O)O)C(=O)O
inactive: activity change, negative = inhibition [1] -0.506% [at 0.757 µM] | activity change, negative = reduced viability [2] 9.51% [at 0.757 µM] | activity change, negative = lower viability [3] 6.72% [at 0.757 µM] | activity change, negative = inhibition [4] 13.5% [at 0.757 µM]

O=S(=O)(c1cccc2cnccc12)N1CCCNCC1
inactive: Potency [1] | Potency [2] | Potency [3] | Potency [4]

C#CCN(C)CCCOc1ccc(Cl)cc1Cl
inactive: Potency [1] | Potency [2] | Potency [3] | Potency [4]

C#C[C@]1(O)CC[C@H]2[C@@H]3CCC4=CC(=O)CC[C@@H]4[C@H]3CC[C@@]21C
inactive: Potency [1] | Potency [2] | Potency [3] | Potency [4]

CN1CCCCC1CCN1c2ccccc2Sc2ccc(S(C)=O)cc21 (stereo unspecified)
inactive: Potency [1] | Potency [2] | Potency [3] | Potency [4]

Cc1ccc(Nc2c(F)cccc2Cl)c(CC(=O)O)c1
inactive: Potency [1] | Potency [2] | Potency [3] | Potency [4]

CCCCC[C@H](O)C=C[C@H]1[C@H](O)CC(=O)[C@H]1CC=CCCCC(=O)O
inactive: Potency [1] | Potency [2] | Potency [3] | Potency [4]

O=C1c2cccc(O)c2C(=O)c2c(O)cccc21
inactive: Potency [1] | Potency [2] | Potency [3] | Potency [4]

CCN(CC)C(=O)C1CN2CCc3cc(OC)c(OC)cc3C2CC1OC(C)=O (stereo unspecified)
inactive: Potency [1] | Potency [2] | Potency [3] | Potency [4]

NCCNc1cccc2ccccc12
inactive: Potency [1] | Potency [2] | Potency [3] | Potency [4]

CCN1CCN(c2cc(-c3ccc(F)cc3)c3c(n2)CCCCCC3)CC1
inactive: Potency [1] | Potency [2] | Potency [3] | Potency [4]

Clc1ccccc1-c1nc(-c2ccncc2)no1
inactive: Potency [1] | Potency [2] | Potency [3] | Potency [4]

CC(C)[C@@H]1CC[C@@H](C)CC1=O
inactive: Potency [1] | Potency [2] | Potency [3] | Potency [4]

CC(C)N=C(N)/N=C(\N)Nc1ccc(Cl)cc1
inactive: Potency [1] | Potency [2] | Potency [3] | Potency [4]

Cc1cccc(C)c1NC(=O)CN1CCCC1
inactive: Potency [1] | Potency [2] | Potency [3] | Potency [4]

CCCCOC(=O)CCCCCCCCC(=O)OCCCC
inactive: Potency [1] | Potency [2] | Potency [3] | Potency [4]

CC[N+]1(CC)CCC(=C(c2ccccc2)c2ccccc2)C1C (stereo unspecified)
inactive: Potency [1] | Potency [2] | Potency [3] | Potency [4]

COC(=O)C1=C(C)NC(C)=C(C(=O)OCCN2CCN(C(c3ccccc3)c3ccccc3)CC2)C1c1cccc([N+](=O)[O-])c1 (stereo unspecified)
inactive: Potency [1] | Potency [2] | Potency [3] | Potency [4]

COc1ccc(CCN(C)CCCC(C#N)(c2cc(OC)c(OC)c(OC)c2)C(C)C)cc1OC (stereo unspecified)
inactive: Potency [1] | Potency [2] | Potency [3] | Potency [4]

CC(=O)Nc1ccn(C2COC(COC(=O)c3ccccc3)O2)c(=O)n1 (stereo unspecified)
inactive: Potency [1] | Potency [2] | Potency [3] | Potency [4]

CCc1cc2cc(OC)c(OC)cc2c(Cc2ccccc2)n1
inactive: Potency [1] | Potency [2] | Potency [3] | Potency [4]

Cc1oc(-c2ccccc2)nc1CCC(=O)c1ccc(CC2SC(=O)NC2=O)cc1 (stereo unspecified)
inactive: Potency [1] | Potency [2] | Potency [3] | Potency [4]

CC(C)(C)c1ccc(C(O)CCCN2CCC(C(O)(c3ccccc3)c3ccccc3)CC2)cc1 (stereo unspecified)
inactive: Potency [1] | Potency [2] | Potency [3] | Potency [4]

CCOC(=O)c1cc(=O)c2c(OCC(COc3cccc4oc(C(=O)OCC)cc(=O)c34)OC(=O)[C@@H](N)CCCCN)cccc2o1
inactive: Potency [1] | Potency [2] | Potency [3] | Potency [4]

CC(=O)N(CC(O)CN(C(C)=O)c1c(I)c(C(=O)NCC(O)CO)c(I)c(C(=O)NCC(O)CO)c1I)c1c(I)c(C(=O)NCC(O)CO)c(I)c(C(=O)NCC(O)CO)c1I (stereo unspecified)
inactive: Potency [1] | Potency [2] | Potency [3] | Potency [4]

O=C(Nc1ccc(S(=O)(=O)N2CCOCC2)cc1)c1cc(Cl)ccc1NS(=O)(=O)c1ccc(Cl)s1
inactive: Potency [1] | Potency [2] | Potency [3] | Potency [4]

O=C(CCN1CCN2CCCC2C1)N1c2ccccc2Sc2ccc(Cl)cc21 (stereo unspecified)
inactive: Potency [1] | Potency [2] | Potency [3] | Potency [4]

N/C(=N\N=C\c1ccc(Cl)cc1)N/N=C/c1ccc(Cl)cc1
inactive: Potency [1] | Potency [2] | Potency [3] | Potency [4]

Cc1ccc(C(=O)Nc2ccc(S(=O)(=O)O)c3cc(S(=O)(=O)O)cc(S(=O)(=O)O)c23)cc1NC(=O)c1cccc(NC(=O)Nc2cccc(C(=O)Nc3cc(C(=O)Nc4ccc(S(=O)(=O)O)c5cc(S(=O)(=O)O)cc(S(=O)(=O)O)c45)ccc3C)c2)c1
inactive: Potency [1] | Potency [2] | Potency [3] | Potency [4]

CN1[C@@H]2CC[C@H]1CC(OC(=O)c1c[nH]c3ccccc13)C2 (stereo partly specified)
inactive: Potency [1] | Potency [2] | Potency [3] | Potency [4]

CN1CCCN=C1COC(=O)C(O)(c1ccccc1)C1CCCCC1 (stereo unspecified)
inactive: Potency [1] | Potency [2] | Potency [3] | Potency [4]

CS(=O)(=O)c1ccc(-c2cn3ccccc3n2)cc1
inactive: Potency [1] | Potency [2] | Potency [3] | Potency [4]
